Screens deposited in PubChem BioAssay by several laboratories.
RecA splice inh = Mtb RecA intein splicing inhibitors, primary screen, biochemical, fluorescence, HTS | inhibition, % (test concentration not listed) | cell-free RecA intein splicing | Protein RecA (Mycobacterium tuberculosis (strain ATCC 25618 / H37Rv)), P9WHJ3 | actives 0.75% (n = 290,000); in the data active = inhibition above about 30%; inconclusive = no clear call, values can overlap the other calls;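 also: 0% = vehicle wells and 100% = reference inhibitor control wells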
PrP 5UTR inh = inhibition of PrP 5' UTR reporter expression. cell-based PrP 5' UTR mRNA reporter, plate reader. inhibition, % (test concentration not listed). actives 0.35% (n = 340,000). AID 488862, 2010; in the data active = inhibition above about 52%; also: 0 = median of the neutral control wells
SARS 3CLpro inh = SARS-CoV 3CLpro protease inhibitors, primary screen, biochemical, quenched FRET | Replicase polyprotein 1ab (Severe acute respiratory syndrome coronavirus), P0C6X7 | recombinant SARS-CoV 3CLpro, quenched FRET peptide cleavage | inhibition, % at 6 µM | actives 0.14% (n = 290,000) | AID 1706, 2009; in the data active = inhibition above about 12%
Mtb hypoxia rep = PubChem AID 1159583 | M. tuberculosis hypoxia-regulated fluorescent reporter, fluorescence | fluorescence inhibition, % (test concentration not listed) | actives 0.1% (n = 300,000); in the data active = fluorescence inhibition mostly above about 23%, no sharp cut-off; inactive = mostly below about 17%
PrPC surface inh = inhibitors of human cell surface prion protein PrPC, primary screen, cell-based, TR-FRET | Major prion protein (Homo sapiens), P04156 | TR-FRET read-out | inhibition, % at 13.8 µM | actives 0.43% (n = 370,000) | AID 720596, 2013; in the data active = inhibition above about 24%; also: 0% = median of the test wells and 100% = reference compound wells
BJeLR viability = MLPCN primary cell-based screen for lethality selective to Ras in HRASV12 cells; BJeLR (HRASV12) viability, CellTiter-Glo ATP luminescence, 48 h; actives 0.17% (n = 300,000); inhibition, % (concentration not given with the values); in the data active = inhibition above about 50%; inconclusive = no clear call, values can overlap the other calls
PrP 5UTR single = prion 5' UTR mRNA inhibition, cherry-pick retest; shares compounds with PrP 5UTR inh; AID 504592, 2011; actives 48% (n = 1,100); cell-based prion protein 5' UTR reporter, plate reader; inhibition, % at 2.5 µM; in the data active = inhibition above about 54%; inconclusive = no clear call, values can overlap the other calls
An asterisk follows results filed as active. This is a sample that favours compounds with a hit; in the whole collection about 1.4% have one here.

How did Cc1ccc(NC(=O)c2cccc(N3C(=O)C4C5C=CC(C5)C4C3=O)c2)cc1C (stereo not given) do in these assays?
RecA splice inh: -1; PrP 5UTR inh: -20; SARS 3CLpro inh: 2; Mtb hypoxia rep: 4; PrPC surface inh: 9; BJeLR viability: 2

What do the screens show for `CC1CN=C2N1CC(Cc1ccc(O)cc1)N2CCNC(=O)CCC1CCCCC1` (stereo not given)?
Mtb hypoxia rep: 6

Results for O=C(CSc1cccc2cccnc12)NN=Cc1ccc(O)cc1 ?
Mtb hypoxia rep: 3

How did Cc1ccc(C(=O)Nc2cc3ccccc3oc2=O)cc1 do in these assays?
PrP 5UTR inh: 86*; SARS 3CLpro inh: -1; Mtb hypoxia rep: -2; PrPC surface inh: 4; BJeLR viability: 35; PrP 5UTR single: 86*

What do the screens show for `CCOC(=O)C1(CC2CCCCO2)CCN(Cc2ccc(OC)cc2F)CC1` (stereo not given)?
PrP 5UTR inh: 80*; SARS 3CLpro inh: -2; Mtb hypoxia rep: -14; PrPC surface inh: -6; BJeLR viability: 8; PrP 5UTR single: -15

How did CCOc1ccccc1C1C2=C(COC2=O)Nc2cc3c(cc21)OCO3 (stereo not given) do in these assays?
RecA splice inh: -6; PrP 5UTR inh: 64*; SARS 3CLpro inh: -1; Mtb hypoxia rep: 8; PrPC surface inh: 10; BJeLR viability: 41; PrP 5UTR single: 82*

How did CCC(=O)c1ccc(Oc2nc3c(c(=O)n(C)c(=O)n3C)n2CC)cc1 do in these assays?
RecA splice inh: -1; PrP 5UTR inh: 58*; SARS 3CLpro inh: 2; Mtb hypoxia rep: 2; PrPC surface inh: 5; BJeLR viability: -16; PrP 5UTR single: 7

How did COc1ccccc1C(=O)N1CCCC1(C#N)c1ccccc1 (stereo not given) do in these assays?
RecA splice inh: -2; PrP 5UTR inh: 83*; SARS 3CLpro inh: -5; Mtb hypoxia rep: 13; PrPC surface inh: -7; BJeLR viability: 6; PrP 5UTR single: -10

What do the screens show for `CCCCNC(=O)CSc1nc(COc2ccccc2)nc2ccccc12`?
RecA splice inh: 14; PrP 5UTR inh: -10; SARS 3CLpro inh: 3; Mtb hypoxia rep: 4; PrPC surface inh: 17; BJeLR viability: -1

Results for C[C@@H]1COC(=O)[C@@H](Cc2ccc(F)cc2)C/C=C\C[C@H](CC(=O)N(CCO)Cc2ccccc2)C(=O)N1 ?
PrP 5UTR inh: 85*; Mtb hypoxia rep: -10; PrPC surface inh: -3; PrP 5UTR single: -14

How did CC(Oc1cc(Cl)ccc1Cl)C(=O)NN=Cc1ccnn1C (stereo not given) do in these assays?
Mtb hypoxia rep: 0

How did CCCCc1ccc(NC(=O)COCC)cc1 do in these assays?
RecA splice inh: -2; PrP 5UTR inh: -14; SARS 3CLpro inh: 2; PrPC surface inh: 21; BJeLR viability: -2

What do the screens show for `CC1CCN(c2ccc(-c3cccc(NC(=O)C(F)(F)F)c3)nn2)CC1`?
RecA splice inh: -3; PrP 5UTR inh: 83*; SARS 3CLpro inh: 3; PrPC surface inh: 2; BJeLR viability: 11; PrP 5UTR single: 86*

Results for O=C(COC(=O)C1CC2CCCC(C1)C2=O)Nc1cccc(F)c1 (stereo not given) ?
PrP 5UTR inh: 0; Mtb hypoxia rep: 5; PrPC surface inh: 5

What do the screens show for `O=C(O)c1cccc(COc2ccc(CO)cc2Cl)c1`?
RecA splice inh: 2; PrP 5UTR inh: 93*; Mtb hypoxia rep: 3; PrPC surface inh: 6; BJeLR viability: 15; PrP 5UTR single: 93*

How did COc1ccc(C(CNC(=O)Cc2cc(OC)c(OC)c(OC)c2)N2CCCC2)cc1 (stereo not given) do in these assays?
PrP 5UTR inh: -25; SARS 3CLpro inh: -4; Mtb hypoxia rep: 0; PrPC surface inh: -5; BJeLR viability: 10

Results for CCN(CC)c1ccc(/C=C(/C#N)C(=O)NC(C)C)o1 ?
RecA splice inh: -9; PrP 5UTR inh: 82*; SARS 3CLpro inh: -4; Mtb hypoxia rep: 10; PrPC surface inh: -22; BJeLR viability: 6; PrP 5UTR single: -24

How did COc1ccc(CCNC(=O)CCc2cc(OC)c(OC)c(OC)c2)cc1 do in these assays?
RecA splice inh: 1; PrP 5UTR inh: -23; SARS 3CLpro inh: -3; Mtb hypoxia rep: 14; PrPC surface inh: -4; BJeLR viability: -3

How did CCCCCCCCN1C(CC(=O)OCC)c2ccc(C(F)(F)F)cc2S1(=O)=O (stereo not given) do in these assays?
Mtb hypoxia rep: 1

How did CCOC(=O)Cc1[nH]nc2c1C(c1ccsc1)C(C#N)=C(N)O2 (stereo not given) do in these assays?
RecA splice inh: 57*; PrP 5UTR inh: 53*; SARS 3CLpro inh: 0; Mtb hypoxia rep: 17; PrPC surface inh: 1; BJeLR viability: -1; PrP 5UTR single: -9

What do the screens show for `COc1cc(SC)ccc1C(=O)Nc1nc2ccccc2[nH]1`?
RecA splice inh: 2; PrP 5UTR inh: 96*; SARS 3CLpro inh: -7; PrPC surface inh: 5; BJeLR viability: 121*; PrP 5UTR single: 98*

Results for CCN1C(=O)[C@H]2[C@H]3CN=C(SC)N3[C@@](CC)(C(=O)OC)[C@H]2C1=O ?
PrP 5UTR inh: 66*; Mtb hypoxia rep: -2; PrPC surface inh: 5; PrP 5UTR single: -11

What do the screens show for `CNC(=O)N(O)C1N(N=Cc2ccccc2O)C(=S)SC1(C)C` (stereo not given)?
Mtb hypoxia rep: 12

What do the screens show for `Cn1cc(/C=N/n2cnc3scc(-c4ccc(Cl)cc4)c3c2=O)c2ccccc21`?
RecA splice inh: -2; PrP 5UTR inh: 57*; SARS 3CLpro inh: 1; PrPC surface inh: 1; BJeLR viability: 34; PrP 5UTR single: 91*

What do the screens show for `CSc1ccccc1OCc1cc(C(=O)N(C)Cc2cc(C)[nH]n2)no1`?
RecA splice inh: 2; PrP 5UTR inh: -2; SARS 3CLpro inh: -4; Mtb hypoxia rep: 8; PrPC surface inh: -3; BJeLR viability: -3

Results for O=C1OCC2=C1C(c1ccc(F)cc1)c1cc3c(cc1N2)OCCO3 (stereo not given) ?
PrP 5UTR inh: 54*; SARS 3CLpro inh: 1; Mtb hypoxia rep: 7; PrPC surface inh: 9; PrP 5UTR single: 88*

Results for Cc1nnc(SCc2ccccc2CSc2nnc(C)s2)s1 ?
RecA splice inh: 2; PrP 5UTR inh: 60*; SARS 3CLpro inh: -1; Mtb hypoxia rep: 12; PrPC surface inh: -2; BJeLR viability: -3; PrP 5UTR single: 14

How did Cc1cc(-c2ccccc2)n(-c2cc(NN=Cc3ccccc3O)ncn2)n1 do in these assays?
Mtb hypoxia rep: 7
